# PubChem BioAssay (Tox21)
# A number with no mark means an inactive call. Records with an inconclusive call do not appear. Entries that show only a call come without a potency. Activity calls are given as the source filed them. Unless noted, calls come from the whole dose curve; as a rule, active = well fitted curve in the direction sought with a large enough effect in the repeat runs; inconclusive = weak or mixed curves; inactive = no such curve, though single readings can be large; an effect the other way counts as inactive or inconclusive.
# Key:
# [1] = target: Androgen receptor (Homo sapiens) (UniProt P10275); experiment: qHTS assay to identify small molecule antagonists of the androgen receptor (AR) signaling pathway using the MDA cell line in the presence of 0.5 nM R1881 (AID 1259243); conditions: MDA-kb2 MMTV-luciferase, R1881 0.5 nM, 16 h; series mostly up to 92.4 µM; note: nearly all actives have a fitted effect of over 50% in size
# Outline: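 We exposed MDA-kb2 cells to compounds under 0.5 nM R1881 stimulation for 16 hr at 37C and quantified MMTV-driven luciferase by luminescence.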
# [2] = target: Estrogen receptor (Homo sapiens) (UniProt P03372); experiment: qHTS assay to identify small molecule antagonists of the estrogen receptor alpha (ER-alpha) signaling pathway using the BG1 cell line in the presence of 0.1 nM 17-beta-estradiol (AID 1259244); conditions: VM7Luc4E2 (BG1) ERE-luciferase, antagonist mode, 0.1 nM E2, 22 h; series mostly up to 92.4 µM; note: nearly all actives have a fitted effect of over 50% in size
# Outline: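 VM7Luc4E2; 4xERE-luciferase; 0.1 nM E2 final; 22 h co-incubation, 37C; ONE-Glo luminescence after 30 min at room temperature.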
# [3] = qHTS assay to identify small molecule HDAC inhibitors (AID 1259364); conditions: HCT-116 HDAC-Glo I/II luminescence, 2 h; series mostly up to 92.4 µM;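 note: wild-type HCT-116 cells with endogenous class I/II HDAC activity; top concentration of the series differs between compounds; nearly all actives have a fitted effect of over 45% in size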
# Outline: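 Relative class I and II HDAC activity is taken from the luminogenic signal in HCT-116 cells, with compound exposure 2 hr and reagent development 30 min at room temperature.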
# [4] = qHTS assay to identify small molecule HDAC inhibitors - cell viability counter screen (AID 1259365); conditions: HCT-116 viability, CellTiter-Glo ATP luminescence, 2 h; series mostly up to 92.4 µM; note: nearly all actives have a fitted effect of over 50% in size
# Outline: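 After overnight seeding at 1,500 cells per well, wild-type HCT-116 cultures took up compounds in DMSO for 2hr at 37 C. Viable cell content came from luminescence with CellTiter-Glo.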
# [5] = qHTS assay to identify small molecule agonists of the sonic hedgehog signaling (Shh) pathway - cell viability counter screen (AID 1259366); conditions: NIH/3T3 Gli1-Luc viability, CellTiter-Fluor, 24 h; series mostly up to 92.4 µM; note: nearly all actives have a fitted effect of over 50% in size
# Outline: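 Same-well cytotoxicity read. Gli1-Luc reporter 3T3 cells; compounds 24hr, 37C/5% CO2; CellTiter-Fluor fluorescence.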
# [6] = qHTS assay to identify small molecule antagonists of the sonic hedgehog signaling (Shh) pathway - cell viability counter screen (AID 1259367); conditions: NIH/3T3 Gli1-Luc viability, CellTiter-Fluor, 24 h; series mostly up to 92.4 µM; note: nearly all actives have a fitted effect of over 55% in size
# Outline: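 Using CellTiter-Fluor, viability of Gli1-Luc reporter 3T3 cells is read by fluorescence in the wells used for the Shh luciferase assay. Treatment lasts 23 hr with conditioned medium, then reagent 1 hr at 37C.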
# [7] = qHTS assay to identify small molecule agonists of the sonic hedgehog signaling (Shh) pathway (AID 1259368; calls by dose curve;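 note: NIH/3T3-derived 3T3Gli1-Luc cells carrying a stable Gli1-driven firefly luciferase reporter; nearly all actives have a fitted effect of over 15% in size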); conditions: NIH/3T3 Gli1-Luc reporter, luciferase, 24 h; series mostly up to 92.4 µM
# Outline: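 Mouse fibroblast (NIH/3T3) reporter cells with stably integrated Gli1-Luc were treated 24 hr with compound; firefly luciferase luminescence served as the read-out.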
# [8] = qHTS assay to identify small molecule antagonists of the sonic hedgehog signaling (Shh) pathway (AID 1259369; calls by dose curve; note: nearly all actives have a fitted effect of over 45% in size); conditions: NIH/3T3 Gli1-Luc reporter, Shh antagonist, luminescence 24 h; series mostly up to 92.4 µM
# Outline: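 Conditioned medium drives Shh signalling in 3T3Gli1-Luc cells; compounds in DMSO co-applied, 24hr at 37 C, then luciferase luminescence.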
# [9] = target: Estrogen receptor beta (Homo sapiens) (UniProt Q92731); experiment: qHTS assay to identify small molecule agonists of the estrogen receptor beta (ER-beta) signaling pathway (AID 1259377; active = well fitted activation curve with a large enough effect in the signal ratio in the repeat runs, not every such curve was filed as active; the % refers to the signal ratio); conditions: ER-beta-UAS-bla HEK293T, beta-lactamase FRET ratio, 16 h; series mostly up to 92.4 µM
# Outline: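 Read-out: beta-lactamase FRET fluorescence. Cell line: ER-beta-UAS-bla HEK293T in 2% charcoal-stripped FBS. Exposure: 16 hr at 37C. Substrate step: 2 h at room temperature.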
# [10] = target: Estrogen receptor beta (Homo sapiens) (UniProt Q92731); experiment: qHTS assay to identify small molecule antagonists of the estrogen receptor beta (ER-beta) signaling pathway (AID 1259378; active = well fitted inhibition curve with a large enough effect in the signal ratio in the repeat runs, not every such curve was filed as active; the % refers to the signal ratio); conditions: ER-beta-UAS-bla HEK293T, beta-lactamase FRET ratio, 16 h; series mostly up to 92.4 µM
# Outline: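 Antagonist mode: compounds added to beta-lactamase reporter HEK293T ER-beta-UAS cells stimulated with E2 (1nM final), 16 hr at 37C. LiveBLAzer B/G FRET substrate, 2 hours room temperature, fluorescence read-out.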
# [11] = qHTS assay to identify small molecule agonists of the estrogen receptor beta (ER-beta) signaling pathway - cell viability counter screen (AID 1259380); conditions: ER-beta-bla HEK293T viability, CellTiter-Glo luminescence, 16 h; series mostly up to 92.4 µM; note: nearly all actives have a fitted effect of over 30% in size; note: potency is the fitted concentration of half-maximal effect
# Outline: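 Cells used were ER-beta-UAS-bla HEK293T in medium with 2% charcoal-stripped FBS. They were treated for 16 hr at 37C. Viability came from CellTiter-Glo luminescence.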
# [12] = qHTS assay to identify small molecule antagonists of the estrogen receptor beta (ER-beta) signaling pathway - cell viability counter screen (AID 1259382); conditions: ER-beta-UAS-bla HEK293T viability, CellTiter-Glo luminescence, 16 h; series mostly up to 92.4 µM; note: nearly all actives have a fitted effect of over 55% in size
# Outline: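 Agonist-stimulated (1nM E2) ER-beta-UAS-bla HEK293T cells are incubated with library compounds for 16 hr at 37C. Cell viability is then assessed in the reporter-assay wells by adding CellTiter-Glo and reading luminescence after 30 min.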
# [13] = target: Estrogen receptor (Homo sapiens) (UniProt P03372); experiment: qHTS assay to identify small molecule agonists of the estrogen receptor alpha (ER-alpha) signaling pathway in the presence of an antagonist (AID 1259383; calls by dose curve; note: top concentration of the series differs between compounds; nearly all actives have a fitted effect of over 15% in size); conditions: VM7Luc4E2 cells, ERE-luciferase, +ICI-182,780, 22 h; series mostly up to 92.4 µM
# Outline: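 Using VM7Luc4E2 cells seeded 24hr before treatment, antagonist ICI-182,780 (10.0nM final) was added, followed by compounds at 15 concentrations. Plates incubated 22hr; ONE-Glo luminescence quantified reporter activity.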
# [14] = qHTS assay to identify small molecule agonists or antagonists of the thyroid stimulating hormone receptor (TSHR) signaling pathway - wild type cell line counter screen (AID 1259384; calls by dose curve); conditions: HEK293 wild type, cAMP HTRF counter-screen, hits give high values; series mostly up to 92.4 µM
# Outline: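 Counter screen in untransfected Hek293: compounds (15-point titration, triplicate) plus phosphodiesterase inhibitor Ro20-1724 added after 18 h plating; 30 min RT. Intracellular cAMP via competitive d2/cryptate immunoassay, 1 h incubation.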
# [15] = qHTS assay to identify small molecule agonists of the estrogen receptor alpha (ER-alpha) signaling pathway in the presence of an antagonist - cell viability counter screen (AID 1259386); conditions: VM7Luc4E2 viability, CellTiter-Fluor fluorescence, 22 h; series mostly up to 92.4 µM;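 note: cells exposed to compounds for 22 h at 37 °C before the viability read; nearly all actives have a fitted effect of over 30% in size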
# Outline: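 ICI-182,780 at 10.0nM final accompanies the compound titration (15 concentrations, 22hr, 37C) on VM7Luc4E2 cells. The CellTiter-Fluor fluorescence readout runs in the same wells as the luciferase assay.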
# [16] = target: Progesterone receptor (Homo sapiens) (UniProt P06401); experiment: qHTS assay to identify small molecule agonists of the progesterone receptor (PR) signaling pathway (AID 1346784; calls by dose curve; note: nearly all actives have a fitted effect of over 30% in size); conditions: PR-UAS-bla HEK293T, beta-lactamase FRET ratio, 16 h; series mostly up to 92.4 µM
# Outline: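 Compounds were tested for PR agonism in HEK 293T cells bearing a beta-lactamase gene under UAS control. Treatment lasted 16 hr at 37C; signal came from fluorescence of a FRET substrate.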
# [17] = qHTS assay to identify small molecule agonists of the androgen receptor (AR) signaling pathway in the presence of an antagonist - cell viability counter screen (AID 1259379); conditions: MDA-kb2 viability, CellTiter-Fluor, 16 h; series mostly up to 92.4 µM;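 note: MDA-kb2 human breast cancer cells carrying an MMTV luciferase reporter; nearly all actives have a fitted effect of over 25% in size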
# Outline: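 A CellTiter-Fluor read-out measured viability of MDA-kb2 reporter cells (MMTV promoter with AR and GR response elements). Treatment: nilutamide 3.0uM final with compounds at 15 concentrations, 16 hr, 37C, 0% CO2.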
# [18] = target: Androgen receptor (Homo sapiens) (UniProt P10275); experiment: qHTS assay to identify small molecule agonists of the androgen receptor (AR) signaling pathway in the presence of an antagonist (AID 1259381; calls by dose curve; note: nearly all actives have a fitted effect of over 15% in size); conditions: MDA-kb2 MMTV-luciferase, AR agonist + nilutamide, 16 h; series mostly up to 92.4 µM
# Outline: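 Using human MDA-kb2 cells with an MMTV promoter–luciferase construct (AR and GR response elements), agonist activity is scored under 3.0uM nilutamide (final) co-treatment; 16hr incubation, 37C, luminescence readout via ONE-Glo.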
# [19] = target: Thyrotropin receptor (Homo sapiens) (UniProt P16473); experiment: qHTS assay to identify small molecule antagonists of the thyroid stimulating hormone receptor (TSHR) signaling pathway (AID 1259385; calls by dose curve; note: nearly all actives have a fitted effect of over 20% in size); conditions: TSHR-HEK293 cAMP HTRF, TSH-stimulated antagonist mode; series mostly up to 92.4 µM
# Outline: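 Antagonist mode: compound-treated TSHR-expressing HEK293 cells were stimulated with 1.5 ng/mL TSH (final) in presence of Ro20-1724 for 30 min at RT. HTRF cAMP detection after 1 h; each compound tested at 15 concentrations, triplicate.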
# [20] = qHTS assay to identify small molecule phospholipidosis (PLD) inducers (AID 1259344; active = well fitted curve in the direction sought with a large enough effect; an effect the other way counts as inactive or inconclusive); conditions: HepG2 phospholipidosis, LipidTOX Red imaging, 24 h; series mostly up to 38.3 µM
# Outline: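 Fluorescent phospholipid staining (LipidTOX Red) measured by automated microscopy in fixed HepG2 cells after 24 h treatment; nuclei counterstained with Hoechst 33342; amiodarone as reference inducer.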
# Chain of Progesterone receptor (Homo sapiens) (P06401 whole entry, looked up): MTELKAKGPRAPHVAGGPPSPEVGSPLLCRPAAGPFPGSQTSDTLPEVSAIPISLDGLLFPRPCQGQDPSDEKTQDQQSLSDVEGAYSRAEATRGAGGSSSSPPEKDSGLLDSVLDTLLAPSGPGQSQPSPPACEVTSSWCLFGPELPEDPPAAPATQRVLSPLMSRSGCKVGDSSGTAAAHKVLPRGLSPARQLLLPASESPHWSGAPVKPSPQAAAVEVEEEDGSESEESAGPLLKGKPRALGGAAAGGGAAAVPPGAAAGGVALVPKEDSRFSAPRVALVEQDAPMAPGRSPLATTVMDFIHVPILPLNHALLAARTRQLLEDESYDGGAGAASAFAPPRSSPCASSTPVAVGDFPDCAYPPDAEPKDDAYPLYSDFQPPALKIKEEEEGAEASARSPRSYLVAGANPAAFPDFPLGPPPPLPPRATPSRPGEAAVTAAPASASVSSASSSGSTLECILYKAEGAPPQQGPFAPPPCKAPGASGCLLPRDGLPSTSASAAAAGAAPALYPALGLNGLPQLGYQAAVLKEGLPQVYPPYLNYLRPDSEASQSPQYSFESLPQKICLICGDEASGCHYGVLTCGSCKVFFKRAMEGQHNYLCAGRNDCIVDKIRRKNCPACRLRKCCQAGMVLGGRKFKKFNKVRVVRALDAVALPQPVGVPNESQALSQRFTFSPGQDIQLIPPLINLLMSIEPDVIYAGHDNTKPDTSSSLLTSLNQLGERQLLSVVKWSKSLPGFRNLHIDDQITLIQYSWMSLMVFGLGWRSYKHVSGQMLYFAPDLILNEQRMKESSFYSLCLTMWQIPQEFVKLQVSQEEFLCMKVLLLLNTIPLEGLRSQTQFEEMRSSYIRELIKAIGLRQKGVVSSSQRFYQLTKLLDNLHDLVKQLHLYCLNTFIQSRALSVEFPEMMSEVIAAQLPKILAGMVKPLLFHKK
# Chain of Androgen receptor (Homo sapiens) (P10275 whole entry, looked up): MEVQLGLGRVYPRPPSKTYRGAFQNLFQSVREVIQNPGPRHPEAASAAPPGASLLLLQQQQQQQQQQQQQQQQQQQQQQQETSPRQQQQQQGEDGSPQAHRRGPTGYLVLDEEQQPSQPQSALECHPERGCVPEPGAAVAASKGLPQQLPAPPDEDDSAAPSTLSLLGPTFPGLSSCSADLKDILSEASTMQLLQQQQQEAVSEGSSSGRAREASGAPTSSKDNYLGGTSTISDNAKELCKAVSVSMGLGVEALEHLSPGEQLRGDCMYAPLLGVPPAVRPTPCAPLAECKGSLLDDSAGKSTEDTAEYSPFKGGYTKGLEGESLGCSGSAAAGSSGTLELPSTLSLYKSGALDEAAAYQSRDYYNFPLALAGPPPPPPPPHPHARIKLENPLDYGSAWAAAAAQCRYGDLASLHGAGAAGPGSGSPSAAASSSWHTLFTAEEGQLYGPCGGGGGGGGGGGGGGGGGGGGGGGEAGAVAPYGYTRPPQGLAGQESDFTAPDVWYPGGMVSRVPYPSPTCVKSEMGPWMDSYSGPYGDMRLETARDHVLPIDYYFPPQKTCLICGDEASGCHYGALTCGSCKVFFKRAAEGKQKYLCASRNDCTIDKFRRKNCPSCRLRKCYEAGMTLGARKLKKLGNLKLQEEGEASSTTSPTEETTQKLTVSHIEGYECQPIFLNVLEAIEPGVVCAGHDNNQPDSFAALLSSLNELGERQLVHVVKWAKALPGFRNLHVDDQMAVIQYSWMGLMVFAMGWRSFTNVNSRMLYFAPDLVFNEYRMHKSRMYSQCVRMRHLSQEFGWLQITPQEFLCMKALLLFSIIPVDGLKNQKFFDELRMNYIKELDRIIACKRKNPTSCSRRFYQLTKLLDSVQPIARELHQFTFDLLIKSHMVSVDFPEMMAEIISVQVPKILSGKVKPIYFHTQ
# Chain of Estrogen receptor (Homo sapiens) (P03372 whole entry, looked up): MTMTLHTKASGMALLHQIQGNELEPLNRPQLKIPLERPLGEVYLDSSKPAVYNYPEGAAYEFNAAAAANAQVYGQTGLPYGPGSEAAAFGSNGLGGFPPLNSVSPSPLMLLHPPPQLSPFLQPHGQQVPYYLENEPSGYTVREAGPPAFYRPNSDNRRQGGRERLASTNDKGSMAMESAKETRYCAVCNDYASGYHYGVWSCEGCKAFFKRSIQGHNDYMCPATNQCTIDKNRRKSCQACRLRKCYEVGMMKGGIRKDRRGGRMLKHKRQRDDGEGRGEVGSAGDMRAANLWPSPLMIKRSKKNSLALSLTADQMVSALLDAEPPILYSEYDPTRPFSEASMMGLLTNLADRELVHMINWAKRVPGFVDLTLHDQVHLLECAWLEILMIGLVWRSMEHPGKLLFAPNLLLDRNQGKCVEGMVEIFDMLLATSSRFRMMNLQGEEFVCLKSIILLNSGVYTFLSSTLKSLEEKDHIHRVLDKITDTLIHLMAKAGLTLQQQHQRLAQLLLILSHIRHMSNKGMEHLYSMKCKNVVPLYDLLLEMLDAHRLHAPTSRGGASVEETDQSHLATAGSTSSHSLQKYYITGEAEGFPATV
# Chain of Thyrotropin receptor (Homo sapiens) (P16473 whole entry, looked up): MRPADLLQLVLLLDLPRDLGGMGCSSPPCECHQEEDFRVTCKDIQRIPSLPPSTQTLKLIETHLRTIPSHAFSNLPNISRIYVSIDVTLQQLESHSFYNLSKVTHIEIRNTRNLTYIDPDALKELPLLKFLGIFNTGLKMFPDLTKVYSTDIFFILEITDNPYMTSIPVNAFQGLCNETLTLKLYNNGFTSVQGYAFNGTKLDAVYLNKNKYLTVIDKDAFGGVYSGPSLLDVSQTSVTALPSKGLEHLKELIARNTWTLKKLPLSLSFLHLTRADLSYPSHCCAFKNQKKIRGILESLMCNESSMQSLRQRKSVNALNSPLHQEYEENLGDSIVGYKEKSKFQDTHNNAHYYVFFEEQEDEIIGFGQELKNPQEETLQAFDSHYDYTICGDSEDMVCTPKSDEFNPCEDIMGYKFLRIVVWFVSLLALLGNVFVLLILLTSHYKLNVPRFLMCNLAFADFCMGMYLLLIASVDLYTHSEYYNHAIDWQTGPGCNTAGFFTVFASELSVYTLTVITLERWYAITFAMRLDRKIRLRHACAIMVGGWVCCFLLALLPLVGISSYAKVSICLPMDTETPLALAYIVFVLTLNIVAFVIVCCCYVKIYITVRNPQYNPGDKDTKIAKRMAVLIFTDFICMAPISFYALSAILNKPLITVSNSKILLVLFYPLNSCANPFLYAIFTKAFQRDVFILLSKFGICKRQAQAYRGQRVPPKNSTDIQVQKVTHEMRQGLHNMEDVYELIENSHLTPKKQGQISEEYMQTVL
# Chain of Estrogen receptor beta (Homo sapiens) (Q92731 whole entry, looked up): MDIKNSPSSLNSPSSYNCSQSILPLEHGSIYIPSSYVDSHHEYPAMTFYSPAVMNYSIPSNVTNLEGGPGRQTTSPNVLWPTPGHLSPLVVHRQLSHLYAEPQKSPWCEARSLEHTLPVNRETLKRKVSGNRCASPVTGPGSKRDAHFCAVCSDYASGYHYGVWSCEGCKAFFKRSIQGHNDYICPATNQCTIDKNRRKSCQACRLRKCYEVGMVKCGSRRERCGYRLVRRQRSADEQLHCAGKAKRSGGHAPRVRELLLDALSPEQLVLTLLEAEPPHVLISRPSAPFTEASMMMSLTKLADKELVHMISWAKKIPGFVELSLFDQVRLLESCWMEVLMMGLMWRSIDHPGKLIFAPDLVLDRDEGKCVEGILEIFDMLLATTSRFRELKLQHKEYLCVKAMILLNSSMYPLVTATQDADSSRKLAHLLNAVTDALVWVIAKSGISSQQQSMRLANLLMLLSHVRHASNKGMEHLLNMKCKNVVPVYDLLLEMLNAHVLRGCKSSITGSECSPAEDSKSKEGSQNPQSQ
SMILES,Potency [1],Potency [2],Potency [3],Potency [4],Potency [5],Potency [6],Potency [7],Potency [8],Potency [9],Potency [10],Potency [11],Potency [12],Potency [13],outcome [14],Potency [15],outcome [16],Potency [17],Potency [18],Potency [19],Potency [20]
CCc1ccc(C)nc1,inactive,inactive,inactive,inactive,inactive,inactive,inactive,inactive,inactive,inactive,inactive,inactive,inactive,inactive,inactive,inactive,–,–,–,–
Cc1cnccn1,inactive,inactive,inactive,inactive,inactive,inactive,inactive,inactive,inactive,inactive,inactive,inactive,inactive,–,inactive,inactive,inactive,inactive,–,–
C[C@@H]1CC[C@H]2C(C)(C)[C@H]3C[C@@]12CC[C@@]3(C)O,inactive,inactive,inactive,inactive,inactive,inactive,inactive,inactive,inactive,inactive,inactive,inactive,inactive,inactive,inactive,inactive,inactive,inactive,inactive,–
CC(C)=CCCC(C)O (configuration not stated),inactive,inactive,inactive,inactive,inactive,inactive,inactive,inactive,inactive,inactive,inactive,inactive,inactive,inactive,inactive,inactive,inactive,inactive,inactive,–
CCCSS/C(CCO)=C(\C)N(C=O)Cc1cnc(C)nc1N,inactive,inactive,inactive,–,–,inactive,inactive,inactive,–,–,26.6 µM (active),inactive,inactive,inactive,inactive,inactive,inactive,–,inactive,inactive
CC(C)CCOCCC(C)C,inactive,inactive,inactive,inactive,inactive,inactive,inactive,inactive,inactive,inactive,inactive,inactive,inactive,inactive,inactive,inactive,inactive,inactive,inactive,–
C/C=C/CO,inactive,inactive,inactive,inactive,inactive,inactive,inactive,inactive,–,inactive,inactive,inactive,inactive,inactive,inactive,inactive,inactive,–,inactive,–
